{
  "source": "PubChem BioAssay (NCI)",
  "note": "“And” between values parts separate entries of the source, which are not always exact repeats. Equal values may be shown once. About 83,000 compounds went through this panel and 20% of them were active in at least one assay; those are over-represented in the sample as a whole.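 Results are percent growth after 48 hours of single-concentration exposure. 100 means growth as in untreated cells, lower positive values show inhibition; negative values down to -100 show cell death.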 Values without a mark were called inactive. The source made the active and inactive calls. The calls were made as follows: active = growth percent below 10; inactive = the rest.",
  "data": [
    {"tested_on": "HL-60(TB) leukemia", "experiment": "NCI-60 one-dose screen, 48 h (100 = growth as untreated, 0 = no growth, -100 = all killed)", "settings": "10 µM unless noted", "values": [
      {"smiles": "COc1cc(/C=C/C(=O)c2cccc(Nc3nc(Nc4ccccc4)nc(Nc4ccccc4)n3)c2)cc(OC)c1OC", "growth": "9.01% (active)"},
      {"smiles": "CC1=CC[C@@H]2C(C)(C)C(=O)CC[C@@]2(C)[C@@H]1COc1ccc2ccc(=O)oc2c1", "growth": "85.9%"},
      {"smiles": "COc1cc(CNC(=O)CCCC/C=C/C(C)C)ccc1OCc1nnc(Nc2ccc([N+](=O)[O-])cc2)o1", "growth": "101%"},
      {"smiles": "O=C(COc1ccc(/C=C2\\Oc3ccccc3C2=O)cc1)Nc1nc2c(s1)CCCC2", "growth": "-72.2% (active)"},
      {"smiles": "O=C1c2cc3c(cc2-c2c1c1cc(Cl)c(Cl)cc1c(=O)n2C[C@H](O)CO)OCO3", "growth": "-22.6% (active)"},
      {"smiles": "CSC1=NC(=Nc2c(C)cccc2C)C2(CCC(C(C)(C)C)CC2)N1c1ccc(Cl)cc1", "note": "(centres undefined)", "growth": "53.4%"},
      {"smiles": "Cn1cnc([N+](=O)[O-])c1Sc1ncnc2nc[nH]c12", "growth": "73.5% and 91.7%"},
      {"smiles": "CCOC(=O)c1sc2ncnc(Nc3ccc(NC(=O)Nc4ccc(Cl)cc4)cc3)c2c1C", "growth": "91.4%"},
      {"smiles": "CC1(CO)CCCC12OCCO2", "note": "(centres undefined)", "growth": "105%"},
      {"smiles": "N#Cc1ncc(-c2cc(F)c(F)c(F)c2)c(NC2CCCCCC2)n1", "growth": "108%"},
      {"smiles": "O=c1[nH]c2ccccc2cc1-c1nc2ccc(Cl)cc2[nH]1", "growth": "-26.1% (active)"},
      {"smiles": "COc1ccc(-c2nc3ccc4[nH]ncc4c3c3c2CCCC3)cc1B(O)O", "growth": "64.6%"},
      {"smiles": "CN[C@@]12CC3(C=CC(=O)C=C3)O[C@]1(Cc1ccc(OC)cc1)N(C)C(=O)N2", "growth": "0.452% (active)"},
      {"smiles": "Cc1ccccc1CNc1ccc(N2CCOCC2)cc1", "growth": "102%"},
      {"smiles": "NC(=O)c1c(NC(=O)c2ccc(OCC3CCCO3)cc2)sc2c1CCCC2", "note": "(centres undefined)", "growth": "53.8%"},
      {"smiles": "C/C(=N\\NC(=O)c1ccncc1)c1ccccc1O", "growth": "5.87% (active) and 2.85% (active)"},
      {"smiles": "S=c1ccc2ccccc2[nH]1", "growth": "85.3% and 97.6%"},
      {"smiles": "N=C(N)c1ccc(-c2ccc(-c3ccccc3)o2)nc1", "growth": "54.1%"},
      {"smiles": "Cc1sc2c(c1C)c(=O)nc1c(-c3nc4ccccc4s3)n[nH]n12", "growth": "98.3%"},
      {"smiles": "COc1cc(-n2cc(-c3cc(O)c(C/C=C(\\C)CCC=C(C)C)c(O)c3)nn2)cc2c1O[C@]1(C)CC[C@@H](O)C(C)(C)[C@H]1C2", "growth": "-13.9% (active)"},
      {"smiles": "COc1cccc(/C=N/Nc2nc3ccccc3s2)c1OC", "growth": "49.9%"},
      {"smiles": "COc1ccc(C2NCCc3c2[nH]c2ccccc32)cc1CN1CCN(c2ccc(F)cc2)CC1", "note": "(centres undefined)", "growth": "24.7%"},
      {"smiles": "COc1cc(NC(=O)CCl)ccc(=O)c1", "growth": "77.1%"},
      {"smiles": "COc1ccccc1-n1cnc(N)c1C(=O)c1cc(OC)c(OC)c(OC)c1", "growth": "10.9%"},
      {"smiles": "COc1cc2c(cc1OCCCCCn1c3ccccc3c3ccccc31)N=C[C@@H]1CCCN1C2=O", "growth": "-46.7% (active)"},
      {"smiles": "O/N=C/c1ccc(O)cc1O", "growth": "96.9%"},
      {"smiles": "COc1ccc(C2=NN(C(=O)c3cc(OC)c(OC)c(OC)c3)C(c3ccc(Cl)cc3)C2)cc1OC", "note": "(centres undefined)", "growth": "-54% (active)"},
      {"smiles": "O=C(Nc1ccc(F)cc1)c1ccccc1", "growth": "97.5%"},
      {"smiles": "COc1cccc(C2C(C#N)=C(N)Oc3cc(N)ccc32)c1", "note": "(centres undefined)", "growth": "-19% (active)"},
      {"smiles": "OCCN1CCN(CCCN2c3ccccc3Sc3ccc(Cl)cc32)CC1", "growth": "85.8% and 73.9%"},
      {"smiles": "CC1(C)CC2=C3C=C[C@@H]4[C@@]5(C)CCC(=O)C(C)(C)[C@@H]5CC[C@@]4(C)[C@]3(C)CC[C@@]2(C(=O)O)CC1=O", "growth": "66.8%"},
      {"smiles": "Nc1ccc(-c2nn3c(CCC(=O)c4nc5ncccc5[nH]4)nnc3s2)c(O)c1", "growth": "107%"},
      {"smiles": "Cn1cnc([N+](=O)[O-])c1S(=O)(=O)Oc1cccc2ccccc12", "growth": "4.37% (active)"},
      {"smiles": "Cc1nc(NC(=O)NC2CCCCC2)sc1C(=O)NN", "growth": "172%"},
      {"smiles": "NC(=Nc1ccc(N)cc1)C(N)=Nc1ccc(N)cc1", "growth": "59.6%"},
      {"smiles": "COc1cc(NCCN=C(N)NC(N)=NC(C)C)c2ncccc2c1", "growth": "74.8%"},
      {"smiles": "Nc1c(S(=O)(=O)O)cc(Br)c2c1C(=O)c1ccccc1C2=O", "growth": "103% and 91%"},
      {"smiles": "CCN(CC)C(=S)SC(SC(=S)N(CC)CC)C(=O)c1nnn(-c2ccc([N+](=O)[O-])cc2)c1C", "growth": "82.4%"},
      {"smiles": "C=C1C(=O)O[C@H]2[C@H]1CC/C(COC(=O)OC/C1=C/CC[C@@]3(C)O[C@H]3[C@H]3OC(=O)[C@@H](CN(C)C)[C@@H]3CC1)=C\\CC[C@@]1(C)O[C@@H]21", "growth": "-43% (active)"}
    ]}
  ]
}
